Bioassay records (PubChem)
A selection: hits, their analogues and other compounds. The true share with any hit is near 2.4%.
Arbovirus anti = antivirals against arbovirus infection, primary screen, cell-based, full library, 10K replicate subset. inhibition, % at 10 µM. arbovirus infection cell-based antiviral screen. actives 0.37% (n = 200,000); in the data active = inhibition above about 30%
MEKK2 mut-MEK5 = MEK5 binding signal on mutant MEKK2 PB1, primary screen, biochemical, multiplex bead flow cytometry, Alexa488-MEK5; actives 0.35% (n = 290,000); Alexa488-MEK5 binding to MEKK2 mutant; AID 1530, 2009; percent response, % at 10 µM; in the data active = percent response above about 24%, passing the limit was not always enough
Pf gamet viab = late stage P. falciparum gametocyte viability inhibitors, primary screen, ATP luminescence, HTS | actives 0.065% (n = 150,000) | inhibition, % at 10.9 µM | P. falciparum stage V gametocytes, 24 h;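 active = inhibition above the mean plus 3 SD of compounds within the control limits, set per campaign, cut at about 38% in these data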;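 also: 0% = DMSO wells and 100% = medium only without gametocytes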
MEKK2 WT-MEK5 = modulators of MEK5 binding to wildtype MEKK2, primary screen, biochemical, multiplex bead flow cytometry, Alexa488-MEK5 | Mitogen-activated protein kinase kinase kinase 2 (Homo sapiens), Q9Y2U5 | Alexa488-MEK5 binding to MEKK2 WT; actives lie on both sides | binding response (% of control), % at 10 µM | actives 1.1% (n = 290,000); in the data active = binding response below about 67% or above about 130%
MEKK3 PB1 HTS = modulators of MEKK3-MEK5 PB1 binding, primary screen, biochemical, wildtype MEKK3, multiplex bead flow cytometry, Alexa488-MEK5 | bead-based flow cytometry, Alexa488-MEK5 binding to MEKK3; actives lie on both sides; 0 = blocked by unlabeled MEK5, 100 = vehicle | Mitogen-activated protein kinase kinase kinase 3 (Homo sapiens), Q99759 | actives 1.4% (n = 290,000) | binding response (% of control), % at 10 µM;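 active = binding response more than 3 SD above or below the average of its plate-row segment, actives on both sides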;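 also: Alexa488 bead fluorescence after subtracting the streptavidin-only scavenger bead signal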
Target sequence (Q99759 whole entry, looked up): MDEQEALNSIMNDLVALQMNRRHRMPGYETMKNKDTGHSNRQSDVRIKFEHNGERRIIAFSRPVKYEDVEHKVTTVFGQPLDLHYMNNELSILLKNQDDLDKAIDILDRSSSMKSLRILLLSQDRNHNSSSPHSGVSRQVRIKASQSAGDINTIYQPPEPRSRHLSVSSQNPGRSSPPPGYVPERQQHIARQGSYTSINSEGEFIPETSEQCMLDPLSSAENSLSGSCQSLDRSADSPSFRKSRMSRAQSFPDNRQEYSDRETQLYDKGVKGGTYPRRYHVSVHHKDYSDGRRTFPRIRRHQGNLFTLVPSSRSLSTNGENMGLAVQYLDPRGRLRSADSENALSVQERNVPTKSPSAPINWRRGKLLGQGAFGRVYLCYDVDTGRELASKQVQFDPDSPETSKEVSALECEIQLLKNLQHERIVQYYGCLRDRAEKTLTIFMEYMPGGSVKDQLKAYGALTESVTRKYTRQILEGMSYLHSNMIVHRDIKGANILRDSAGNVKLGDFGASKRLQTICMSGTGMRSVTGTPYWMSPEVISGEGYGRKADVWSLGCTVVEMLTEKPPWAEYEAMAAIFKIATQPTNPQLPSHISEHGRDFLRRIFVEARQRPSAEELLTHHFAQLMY
MEKK2wt confirm = modulators of MEK5 binding to wildtype MEKK2, confirmation, biochemical, single concentration, multiplex bead flow cytometry; shares compounds with MEKK3 PB1 HTS; Alexa488-MEK5 binding to MEKK2 WT; actives lie on both sides; binding response (% of control), % at 10 µM; actives 2.4% (n = 5,900); in the data active = binding response below about 16% or above about 210%; inactive = in between
MEKK2mut-MEK5 = mutant MEKK2 PB1-MEK5 binding signal retest – biochemical, single concentration, multiplex bead flow cytometry, confirmation; percent response, % at 10 µM; AID 1893, 2009; actives 2% (n = 5,900); Alexa488-MEK5 binding to MEKK2 mutant; shares compounds with MEKK3 PB1 HTS; in the data active = percent response mostly above about 71%, no sharp cut-off; inactive = mostly below about 38%;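 also: higher means compound restores mutant binding toward wildtype level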
MEKK3 confirm = MEKK3 wild-type PB1 binding to MEK5, inhibitors, confirmation, biochemical, bead multiplex flow cytometry, single concentration, wildtype | Alexa488-MEK5 binding to MEKK3; stronger effect = lower value | AID 1894, 2009 | shares compounds with MEKK3 PB1 HTS | actives 1.8% (n = 5,900) | binding response (% of control), % at 10 µM;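 active = binding response below 72% of control, or above a set upper limit, though filed actives all read lower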;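 also: 100% = DMSO only wells and 0% = binding blocked by excess unlabeled MEK5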
* marks the source's active call; other numbers are inactive results; ? = inconclusive; · = no result shown; [ ] = remark or other dose.

SMILES	Arbovirus anti	MEKK2 mut-MEK5	Pf gamet viab	MEKK2 WT-MEK5	MEKK3 PB1 HTS	MEKK2wt confirm	MEKK2mut-MEK5	MEKK3 confirm
CN(Cc1ccccn1)Cc1cn(Cc2ccccc2)nc1-c1ccc2c(c1)OCO2	10	42	20	196*	107	106	4	101
COCCCn1c(SCc2nc3ccccc3c(=O)[nH]2)nc2ccccc2c1=O	-3	1	·	88	111	·	·	·
C#CCOCCOCCOCCNc1nc(N2CCN(C(=O)[C@H](CCC(=O)O)n3cc(C(N)Cc4ccc(O)cc4)nn3)CC2)nc(N2CCN(C(=O)[C@H](Cc3ccc(O)cc3)n3cc(C(N)CC(C)C)nn3)CC2)n1 (some centres undefined)	·	3	·	?	108	·	·	·
C#CCOCCOCCOCCNc1nc(N2CCN(C(=O)[C@H](Cc3ccc(O)cc3)n3cc([C@@H](N)C(C)CC)nn3)CC2)nc(N2CCN(C(=O)[C@H](Cc3cc4ccccc4[nH]3)n3cc([C@@H](N)Cc4ccc(O)cc4)nn3)CC2)n1 (some centres undefined)	·	6	·	169*	106	241*	125*	113
Fc1ccc(NC(=S)NCc2cccnc2)cc1	8	-14	2	56	47*[inhibitor]	103	-3	102
COCCn1c(=S)[nH]c2ccccc21	5	-9	·	89	100	·	·	·
COc1ccc([N+](=O)[O-])cc1NC(=O)CSc1nncn1-c1ccccc1	0	55*	-2	105	107	102	0	104
CCC(CC)NC(=O)c1cccc(NC(=O)C(C)C)c1	2	-3	-2	95	95	·	·	·
Cc1onc(-c2c(F)cccc2Cl)c1C(=O)OCC(=O)NC(N)=O	-1	-12	·	97	104	·	·	·
Cc1ccccc1C[n+]1cccc2ccccc21	·	·	2	·	·	·	·	·
Cc1onc(-c2ccccc2)c1C(=O)NCc1ccc2c(c1)OCO2	2	1	-6	-6.0*[inhibitor]	102	105	2	104
C/C=C/C=N/NC(=O)CN(c1ccc(Br)cc1)S(=O)(=O)c1ccccc1	-4	1	·	112	149*	97	-1	99
CCC(C)NC(=O)C1CCN(S(=O)(=O)N2CCCC2)CC1 (centres undefined)	11	-20	·	-3.0*[inhibitor]	1.0*[inhibitor]	98	-4	100
Clc1ccc(CSc2ncn[nH]2)cc1	4	·	·	·	·	·	·	·
CCOC(=O)c1ccc(NC(=S)NN2CCN(C)CC2)cc1	12	-6	5	58	41*[inhibitor]	98	-3	99
CCCCN(C)CC(O)Cn1cc(/C=C/C(=O)c2ccc(OCC)cc2)c2ccccc21 (centres undefined)	·	62*	·	200*	108	169	42	101
CCCCNC(=S)Nc1ccc(C(F)(F)F)cc1	-21	-3	·	90	75*[inhibitor]	101	1	100
COc1ccc(N(CC(=O)Nc2cccc(C(C)=O)c2)S(=O)(=O)c2ccc(NC(C)=O)cc2)cc1	·	2	·	107	102	·	·	·
Cc1cc(NC(=O)c2cc(C)on2)n(-c2ccccc2)n1	-2	-4	8	79	74*[inhibitor]	98	3	97
Cc1ccc(-n2nnc3c(=O)n(CC(N)=O)cnc32)cc1	·	4	·	105	107	·	·	·
CC1=C(C(N)=O)C(c2ccccc2F)n2nc(CCCO)nc2N1 (centres undefined)	·	4	·	104	103	·	·	·
O=C(Cn1cc(C(F)(F)F)cc(Cl)c1=O)NCCc1ccccc1	-9	0	·	108	135*	103	2	102
CCC(C)NCCOCCOc1ccc(F)cc1 (centres undefined)	-1	-21	·	3.0*[inhibitor]	2.0*[inhibitor]	101	-3	99
CCn1c(C)c(C)c2cc(C(=O)NCCN3CCOCC3)ccc21	·	1	·	98	95	·	·	·
CC(=O)N1CCN(CC(=O)Nc2ccc([N+](=O)[O-])cc2Br)CC1	2	-4	3	95	81	·	·	·
SMILES	Arbovirus anti	MEKK2 mut-MEK5	Pf gamet viab	MEKK2 WT-MEK5	MEKK3 PB1 HTS	MEKK2wt confirm	MEKK2mut-MEK5	MEKK3 confirm
O=C(Nc1cccc(F)c1)c1cccnc1NCCc1ccccc1	-3	1	-2	125	106	·	·	·
O=c1[nH]cc(I)cc1I	·	-27	·	38*[inhibitor]	37*[inhibitor]	101	4	102
COc1ccc(-n2cc(CNCCN3CCOC3=O)c(-c3ccccc3Cl)n2)cc1	·	-1	-3	107	102	·	·	·
O=C(CCOc1ccccc1)Nc1ccnn1C1CCN(Cc2ccccc2)CC1	·	9	·	114	111	·	·	·
COCCCN=CC1=C(O)CC(C)(C)CC1=O	11	3	31	101	102	·	·	·
CC(C)c1ccc(OCC(=O)Nc2cccc(C(=O)Nc3ccccc3C(=O)O)c2)cc1	26	-2	21	100	100	·	·	·
CC(C)Oc1cccc(C(=O)C2CCCN(Cc3cccn3-c3ccccn3)C2)c1 (centres undefined)	-16	35	-5	174*	107	115	7	106
N#C/C(=C\c1ccc(Sc2ccc(Cl)cc2)o1)c1nc2ccccc2[nH]1	-19	14	2	150*	102	131	14	102
Nc1ccccc1C(=O)N/N=C1/C2CN3CCN(C2)CC1(Cc1ccccc1)C3	-2	4	24	102	99	·	·	·
COc1ccc(C2CC(c3ccccc3)=NN2S(=O)(=O)c2ccccc2)cc1 (centres undefined)	·	50	18	103	20*[inhibitor]	91	-17	85
Cc1cccc(NC(=O)CSc2ccc(-c3ccco3)nn2)c1	-8	0	-7	102	129*	108	6	107
C=CCn1c(SCC(=O)c2c(N)n(C)c(=O)n(C)c2=O)nnc1-c1ccccc1F	1	108*	·	85	107	101	2	103
